As a reminder, the inhibition is the drop in the measured response relative to a control, in per cent.

Out of some 290,000 compounds screened, about 27,000 (9.3%) were called active. Rule as the data show it: active = inhibition mostly above about 28% (no sharp cut-off); inactive = mostly below about 43%. Many of the other results were omitted from the sample, so actives are more common in it than they were.

A short description of the assay: A qHTS for Small Molecule Inhibitors of Shiga Toxin. As to inhibition: 0% is about no effect. Particulars: Vero cells, Shiga toxin protein synthesis inhibition reporter; at 38.7 µM, active compounds read high. In general terms: qHTS replaces the single test concentration by a dilution series.
Turning to `COc1ccc(S(=O)(=O)N2CCC(C(=O)NCCC(=O)NCc3cccc(OC)c3)CC2)cc1`, the inhibition was -13% (inactive). With `Cc1nc2sc(C(=O)c3ccccc3)c(N)c2c2c1CCCC2`, the inhibition was 18.1% (active).

As to `CC(=O)NS(=O)(=O)c1ccc(N/C(N)=N/c2nc(C)cc(C)n2)cc1`, the inhibition was 4.41% (inactive). The same measure for `Cc1cccc(OCC(O)CN2CCN(S(=O)(=O)c3ccc(C)cc3C)CC2)c1` (configuration not stated): -2.77% (inactive); for `O=C(Cn1ncc2c3ccccc3n(Cc3ccccc3)c2c1=O)NCc1ccccn1`: 16.1% (inactive). `O=C1N=C(N2CCOCC2)S/C1=C\C=C/c1ccccc1`: the inhibition was 66.1% (active). As to `COc1ccc2c(c1)C(=C(C#N)C#N)C(=O)N2CCc1ccccc1`, the inhibition was 6.44% (inactive). The same measure for `CC(=O)NN1C(=O)c2ccccc2NC1c1ccccc1` (configuration not stated): 4.01% (inactive); for `Cc1ccc(COc2ccc(C(=O)NN)cc2)cc1`: 30.5% (inactive); for `COc1ccc(N2CCN(C(=O)CSc3ncnc4c3cnn4-c3ccc(OC)cc3)CC2)cc1`: -9.91% (inactive). The same measure for `O=C(C1=C(O)C(=O)N(c2ncccn2)C1c1cccs1)c1ccco1` (configuration not stated): -18.4% (inactive); for `Cc1ccc(COc2ccc(/C=N/NC(=O)CN3CCCCC3)cc2)cc1`: 87.5% (active). The same measure for `CCc1c(C)sc(NC(=O)/C=C/c2ccc3c(c2)OCO3)c1C(=O)OC`: -7.04% (inactive); for `Cc1ccc(-n2c(C)cc(C(=O)CSc3nnc4ccccn34)c2C)cc1`: 48.6% (active). With `Cc1cc(C)nc(S/C=C/C(=O)c2ccccc2)n1`, the inhibition was 159% (active).

With `O=C(NCCC1=CCCCC1)c1ccc(Cl)c([N+](=O)[O-])c1`, the inhibition was 78.7% (active).

On to `CC(=O)Nc1ccc(C(=O)N(C2=NC(C)CS2)c2ccc(Cl)cc2)cc1` (configuration not stated), for which the inhibition is 32.9% (inactive). Turning to `COc1ccc(N2C(=O)C3C(C2=O)C(C(=O)c2ccccc2)N2CCCC32)cc1` (configuration not stated), the inhibition was 19.2% (inactive). The result for `CC(=O)N1CCc2cc(S(=O)(=O)NC3CCCCC3)ccc21` reads -2.55% (inactive); that for `Cc1cnc(C(=O)OCC(=O)N2CCc3ccccc32)cn1`, -4.93% (inactive). Consider `O=c1ccc2cc(S(=O)(=O)Nc3ccccc3F)ccc2o1`, for which the inhibition was -8.1% (inactive). The same measure for `COc1cc(/C=N/NC(=O)c2cc(C)n(-c3ccc(F)cc3)c2C)cc(OC)c1O`: 43.1% (active); for `Cc1ccccc1C(=O)Nc1ccc(N2CCCCCC2)cc1`: 36.6% (inactive); for `Cc1cc(OCc2cc(C(=O)NCc3cc(C(C)C)no3)no2)cc(C)c1Cl`: 79.8% (active). Regarding `Cc1cc(C)nc(SCC(=O)c2ccc(Cl)cc2)n1`, the inhibition was -6.93% (inactive). The same measure for `O=C(O)CCCn1cc(NC(=O)COc2cccc(Cl)c2)cn1`: 12.7% (inactive). The same measure for `COc1cc(/C=C(\C#N)c2nc3ccccc3[nH]2)ccc1O`: 55.7% (active); for `CC1CCN(C(=O)C2CCN(S(=O)(=O)N3CCC4(CC3)OCCO4)CC2)CC1`: -15.9% (inactive); for `CC(=O)Nc1cccc(/C(C)=N/NC(=O)c2ccccc2Cl)c1`: 22% (inactive). Regarding `O=C(Nc1nncs1)c1ccccc1NS(=O)(=O)c1cccs1`, the inhibition is -4.57% (inactive).

`COC(=O)c1ccc(Nc2ncnc3sccc23)cc1`: the inhibition is 42% (active). The same measure for `O=C(NCCCn1ccnc1)c1cc2c(s1)CCCC2`: -5.02% (inactive); for `O=C(/C=C/c1ccc(Cl)cc1)NCCCn1ccnc1`: 63.2% (inactive); for `CC(C)CNC(=O)c1cc(-c2ccc(Br)cc2)on1`: 52.5% (active). The result for `Nc1ccc(N=Nc2ccccc2Cl)c(N)n1` reads 105% (active); that for `O=C(Nc1cccc(NC(=O)c2ccc(Br)cc2)c1)c1ccccc1`, -7.53% (inactive).

On to `Cc1nc2nc[nH]n2c(=O)c1C/C=C/c1ccccc1`, for which the inhibition was -3.93% (inactive). The result for `Cc1ccc(NC(=O)CSCC(=O)NC2CCCCC2)cc1` reads 5.95% (inactive). Take `O=C(c1ccc2c(c1)OCO2)N1CCOCC1`: the inhibition was 1.95% (inactive). The same measure for `NC(=O)Cc1ccc2sc(-c3ccccc3)nc2c1`: 79.9% (active). The result for `COCCCNC(=S)NNC(=O)C(O)(c1ccccc1)c1ccccc1` reads -12.4% (inactive). The same measure for `Cc1cccc(NC(=O)c2ccc(COc3ccccc3[N+](=O)[O-])o2)n1`: 32.9% (inactive); for `O=C(CSc1nnc(-c2c[nH]c3ccccc23)o1)c1ccccc1`: 22.5% (active); for `Brc1ccc(-c2n(-c3ccccn3)c3ccccc3[n+]2-c2ccccn2)cc1`: 12.9% (inactive).

Turning to `CC(C)COC(=O)c1ccc(NC(=O)C2C3C=CC(C3)C2C(=O)O)cc1` (configuration not stated), the inhibition is 77.2% (active). The result for `O=C(CSc1ncn[nH]1)Nc1nc(-c2cccc([N+](=O)[O-])c2)cs1` reads 8.25% (inactive); that for `CCOc1ccc(CNC(=O)C2CCCN(c3nnc(C)c4c(C)n(-c5ccccc5)nc34)C2)cc1` (configuration not stated), -7.91% (inactive). As for `COc1ccc(NC(=O)NCCN2CCN(c3ccc(C)cc3)CC2)c(Cl)c1`, the inhibition is -4.91% (inactive).

As to `CCOC(=O)N1CCC(NC(=O)CCc2ccccc2)CC1`, the inhibition is -1.93% (inactive). In the case of `Cc1ccccc1NC(=S)NNC(=O)c1cccc(Br)c1`, the inhibition is 48.8% (inactive). The result for `COc1ccc2oc(N)c(C=O)c(=O)c2c1` reads 63.7% (inactive); that for `CC(C)Sc1ncnc2c1cnn2-c1ccccc1`, 96.6% (active); that for `COc1cccc(CN(C)CC(O)COC(c2ccccc2)c2ccccc2C)c1` (configuration not stated), -8.7% (inactive). The result for `Cc1cccc(C(=O)Nc2ccc(Oc3cnccn3)cc2)c1` reads 57.2% (active); that for `Cc1cc(-c2nnc(SCC(=O)Nc3ccc(F)cc3)n2N)n[nH]1`, 12.4% (inactive); that for `COC(=O)c1ccc(C2C3=C(Nc4nnnn42)c2ccccc2OC3)cc1` (configuration not stated), -11.2% (inactive). With `CC1CCN(S(=O)(=O)c2ccc3c(c2)n(C)c(=O)n3C)CC1`, the inhibition is -5.36% (inactive). Consider `COc1ccc(NS(=O)(=O)c2cccc3nsnc23)cc1Cl`, for which the inhibition was -3.74% (inactive). Turning to `COC(=O)c1ccc(NC(=O)CSc2nc(N)c(NC(=O)c3ccc(Br)o3)c(=O)[nH]2)cc1`, the inhibition was -12.8% (inactive). `CC(C)(C)c1ccc(/C=C/C(=O)Nc2ncccn2)cc1`: the inhibition was -4.53% (active).

As for `CN(CC(=O)N1CCN(c2ccccc2)CC1)S(=O)(=O)c1cccs1`, the inhibition was 63.8% (active). The same measure for `O=C(Nc1ccccc1N1CCN(C(=O)c2ccccc2)CC1)c1ccc2c(c1)OCO2`: -7.26% (inactive); for `N#CC(C#N)=CN=c1ccn(Cc2ccc(Cl)cc2Cl)cc1`: 1.18% (inactive); for `O=[N+]([O-])c1ccccc1Nc1ccc(O)cc1`: -30.1% (inactive). The same measure for `CCn1c2ccccc2c2cc(NC(=O)CNC)ccc21`: -4.7% (inactive).

As to `COc1cc(NC(=O)CSc2ccc(-c3cccnc3)nn2)cc(OC)c1`, the inhibition is 15.3% (inactive). The result for `COc1ccccc1-n1cnc2cc(C(=O)NCC3CCCO3)ccc21` (configuration not stated) reads -4.06% (inactive).

On to `CC(C)Oc1ccc(C(CC(=O)N2CCOCC2)C(C)C)cc1` (configuration not stated), for which the inhibition is 5.33% (inactive). The result for `CCOc1ccc(CN2CCC(n3nccc3NC(=O)C3CC3)CC2)cc1CO` reads -3.78% (inactive); that for `COc1ccc(C(=O)NCc2cn3ccccc3n2)cc1`, 8.12% (inactive); that for `O=C(/C=C/c1ccc(OCc2c(F)cccc2Cl)cc1)N1CCOCC1`, 54.8% (inactive).

In the case of `Cc1ccccc1N(C(=O)CNC(=O)c1cccs1)C(C(=O)NC1CCCC1)c1ccncc1` (configuration not stated), the inhibition was 10.5% (inactive). The same measure for `CC(C(=O)Nc1ccc(O)c(C(=O)O)c1)N1C(=O)/C(=C/c2cccs2)SC1=S` (configuration not stated): 5.02% (inactive); for `Cn1c(CCNS(=O)(=O)c2ccc(F)cc2)nnc1SCc1cccnc1`: 16.6% (inactive); for `Clc1cc(NC2CCCCC2)ncn1`: -10.3% (inactive). For `COc1ccc(S(=O)(=O)N(C)C)cc1NC(=O)CSc1ncccn1`, the inhibition is -6.2% (inactive). The same measure for `COc1ccc(OCc2ccc(-c3nc4ccccc4c(=O)n3N)o2)cc1`: 129% (active); for `CCCC[C@]12Cc3cc(OC)c(OC)cc3C(O1)C1=C(CC3(CCCCC3)OC1=O)O2`: “inactive”.

Regarding `COc1ccc(CN(C)C(=O)Cc2c[nH]c3ccccc23)c(OC)c1OC`, the inhibition was -4.06% (inactive).

Consider `COc1ccc(C(=O)n2nc(C)c(Br)c2C)cc1OC`, for which the inhibition was 1.86% (inactive). On to `CC(=O)Nc1ccc(S(=O)(=O)Oc2ccc(Br)cc2C(=S)N2CCOCC2)cc1`, for which the inhibition was -12.5% (inactive). The same measure for `NC(=O)COC(=O)c1ccc2c(c1)C(=O)N(Cc1ccco1)C2=O`: -6.38% (inactive); for `CCc1ccc(NC(=O)CN2C(=O)COc3ccc(S(=O)(=O)N4CCCC4)cc32)cc1`: -5.17% (inactive); for `Cc1ccc(C23CC4CC(CC(C(=O)NCC(=O)O)(C4)C2)C3)cc1`: -7.52% (inactive). The result for `CC1(C)Cc2c(cnn2-c2cccc(F)c2)C(NC(=O)c2cc[n+]([O-])cc2)C1` (configuration not stated) reads -5.88% (inactive); that for `COc1ccc(Nc2ncnc3ccc(OC)cc23)cc1`, -8.31% (inactive); that for `Cc1cc(OC(=O)c2ccccc2Cl)ccc1N1C(=O)CCC1=O`, 60.4% (active). As for `O=C(Cc1ccccc1F)NC1CCSc2ccccc21` (configuration not stated), the inhibition is 8.44% (inactive). Take `CC(C)c1ccc(S(=O)(=O)N2CCC3(CC2)OCCO3)cc1`: the inhibition is -8.25% (inactive). The same measure for `Cc1ccc(SCc2c(C(=O)N/N=C/c3cccnc3)nnn2-c2nonc2N)cc1`: -5.04% (inactive); for `COc1cccc2cc(/C(C)=N/NC(=O)c3ccco3)oc12`: 32.4% (inactive); for `Cc1cnc(NC(=O)c2ccc(Cl)nc2)s1`: 109% (active). The same measure for `COc1cc(OC)cc(C(=O)NCC(=O)OCc2csc(-c3ccccc3)n2)c1`: 21% (inactive); for `COc1ccc(N2CCN(C(=O)CN3C(=O)COc4ccccc43)CC2)cc1`: 23.1% (inactive); for `CS(=O)(=O)N1CCc2cc(C(=O)Nc3ccccc3)ccc21`: 3.54% (inactive).

Regarding `Cc1c(Cl)cccc1NC(=O)CCC(=O)N/N=C/c1ccco1`, the inhibition was 4.7% (inactive). The same measure for `CC(C)C(=O)N1CC(=O)Nc2ccc(F)cc2C1c1ccc(F)cc1` (configuration not stated): -3.75% (inactive).

Source of the values: PubChem BioAssay AID2315 (National Center for Advancing Translational Sciences (NCATS), 2010).
